test system: HepG2; assay: GSK_TCMDC: Percent inhibition of human HepG2 cell line. Test compounds present at 10uM.; assay type: functional

SMILES	Inhibition [%]
Cc1cc(=NN=Cc2ccccc2F)c2cc(C(F)(F)F)ccc2[nH]1	5
C[C@H](NC(=O)c1c(CN2CCC(N3CCCCC3=O)CC2)c(-c2cccs2)nc2ccccc12)C1CCCCC1	8
O=C(NC1CC1)c1ccc(N2CCC(Cc3ccccc3)CC2)nc1.O=C(O)C(F)(F)F	13
CCC(C)(C)NC(=O)C(c1cccc(OC)c1)N(C(=O)CNC(=O)c1cccs1)c1ccc2c(c1)OCCO2 (stereo unspecified)	0
C=C(C)CSc1nc2c(c(=O)n1CCc1ccccc1)C1(CCCC1)Cc1ccccc1-2	14
CCN1CCCC1CNC(=O)c1cc2c(-c3ccc(Cl)cc3)nn(C)c2s1 (stereo unspecified)	27
Cl.O=C(/C=C/c1ccccc1F)NC1CCC(CCN2CCc3ccc(-c4cccnc4)cc3CC2)CC1 (stereo unspecified)	34
O=C(CSc1nccn1Cc1ccco1)Nc1cc(C(F)(F)F)ccc1Cl	9
CCc1cc2c(N)nc(N)nc2nc1-c1ccccc1	18
CC(=O)Nc1sc(C)c(C)c1CN1CCc2ccccc2C1	0
Oc1ccccc1-c1nc2cccnc2n1CCc1cccc(C(F)(F)F)c1	4
COc1ccc(S(=O)(=O)Nc2ccc(C(=O)NCc3ccccc3C(F)(F)F)cc2)cc1N1CCN(CC2CC2)CC1.O=C(O)C(F)(F)F	27
O=C(Nc1cccc(CN2CCCN(Cc3cccc(Cl)c3)CC2)c1)c1ccc(Cl)c(Cl)c1.O=C(O)C(F)(F)F	18
O=C(Nc1ccnc(N2CC3CC2CN3Cc2cccc(O)c2)c1)c1ccc(F)cc1.O=C(O)C(F)(F)F (stereo unspecified)	2
O=C(Nc1ccc(Cl)cc1C(=O)Nc1ccncc1)c1ccc(Cl)cc1Cl	8
CCCOc1cccc(C(=O)N[C@@H](Cc2ccccc2)[C@H](O)CNCc2cccc(OC)c2)c1	14
N#Cc1ccc(N/C(=N\c2cccc(Cl)c2Cl)NCc2ccc(Cl)cc2Cl)c(O)c1	3
O=C(Nc1cccc(CN2CCCN(Cc3cccc(F)c3)CC2)c1)c1ccc(Cl)c(Cl)c1.O=C(O)C(F)(F)F	28

SMILES	Inhibition [%]
COc1ccc(OC)c(-c2ccc(O)c(CNCC(C)c3ccccc3)c2)c1 (stereo unspecified)	26
Cl.N#Cc1ccc2c(c1)CN(CCCCNC(=O)c1ccc(-c3ccccc3)cc1)CC2	0
CC(=O)Nc1ccc(C2NC(=O)NC(c3ccccc3)=C2c2nc3ccccc3s2)cc1 (stereo unspecified)	0
CN1CCC(N2CCN(Cc3ccc(-c4ccc(-c5nc6cc(F)ccc6[nH]5)s4)cc3)CC2)CC1.O=C(O)C(F)(F)F	62
O=C(Nc1cccc(-c2cccc(-c3nc4cc(C(F)(F)F)ccc4[nH]3)c2)c1)c1cccnc1	57
CN(C(=O)/C=C/c1cc(C(F)(F)F)ccc1F)C1CCN(CCCCCNC(=O)/C=C/c2ccc(Cl)c(Cl)c2)C1 (stereo unspecified)	16
COc1ccc2nccc([C@@H](O)CN3CCC(NCc4ccc5cccc(O)c5n4)CC3)c2n1.CS(=O)(=O)O	8
CCOc1cc(C)ccc1C1CCN(CCCCNC(=O)c2coc(-c3ccc(Cl)cc3)c2)CC1.Cl	34
O=C(NC1CCN(CC2(c3ccccc3F)CCCC2)CC1)c1cc[nH]n1	0
O=C(Nc1cccc(-c2ccc(-c3nc4cc(F)ccc4[nH]3)s2)c1)c1cccnc1	46
N#Cc1ccc(CN2CCCN(Cc3cccc(NC(=O)c4cc5ccccc5s4)c3)CC2)cc1.O=C(O)C(F)(F)F	31
O=C(O)C(F)(F)F.O=S(=O)(NCCN1CCCC1)c1ccc(-c2ccc(CNCc3ccccc3)cc2)s1	34
Oc1cccc(-c2nc(-c3ccccc3)c(-c3ccc(Oc4ccc(-c5[nH]c(-c6cccc(O)c6)nc5-c5ccccc5)cc4)cc3)[nH]2)c1	6
CCCCCC(C)C(C)c1cc(O)c2c(c1)OC(C)(C)CC2(O)c1ccnn1C (stereo unspecified)	20
COc1ccc(N2CCN(CCCCNC(=O)c3ccc(NC(=O)c4ccc(Cl)cc4)cc3)CC2)c(OC)c1.Cl	25
CN(C)CCCOc1ccc(CN2CC[C@H](NC(=O)c3ccc(Cl)c(Cl)c3)C2)cc1Cl.O=C(O)C(F)(F)F	65
Cc1cc([N+](=O)[O-])ccc1NC(=O)Nc1cccc(C(F)(F)F)c1	15
CN(C)C(CNC(=O)c1cc(-c2ccncc2)c(-c2ccc(Cl)c(O)c2)o1)c1ccccc1.O=C(O)C(F)(F)F (stereo unspecified)	28
